Bioassay records as filed in PubChem BioAssay.
KKLEB tox = CF airway cell cytotoxicity counter-screen. 0.36% of 360,000 active. AID 602141. KKLEB CF airway cells viability, ATPlite luminescence, overnight; stronger effect = lower value; cells stimulated with P. aeruginosa culture filtrate. activity change (cytotoxicity), % at 5 µM;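 active = corrected activity change at or below -50% at 5 µM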
TWEAK Fn14 block = blocks TWEAK-Fn14 interaction in a reporter cell assay; TWEAK-stimulated Fn14 reporter cells, luciferase luminescence, 8 h; inhibition, % at 10 µM; 2% of 360,000 active; in the data active = inhibition above about 50%
Peg3 promoter = reduces Peg3 promoter-driven luciferase expression in HeLa; inhibition, % at 20 µM; 1.7% of 360,000 active; AID 588405; HeLa PEG-Prom luciferase reporter, luminescence, overnight;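 active = inhibition of at least 50% at 20 µM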
HIF-2a block = blocks HIF-2a reporter activity | AID 624352 | inhibition, % at 18.8 µM | 0.72% of 360,000 active | 786-0 RCC cells HIF-2a reporter, luciferase luminescence, overnight;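 active = inhibition of the luminescence signal of 40% or more relative to plate controls, in a single-dose primary screen at 18.75 µM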
CF NFkB inh = blocks PAF-induced NF-kB reporter in cystic fibrosis cells; AID 588850; inhibition, % at 5 µM; KKLEB NF-kB-GFP reporter, GFP fluorescence overnight; 0.86% of 360,000 active;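 active = at least 50% inhibition at 5 µM, scaled per plate between neutral and stimulator controls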;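 also: PAF is a Pseudomonas aeruginosa culture filtrate used as stimulus; plate controls were PAF-stimulated DMSO wells for no effect and unstimulated DMSO wells for full effect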
TROY signal inh = inhibitors of TROY-dependent NF-kB signaling; Q293 LMP1-TROYcd NF-kB luciferase reporter, 4 h; inhibition, % at 10 µM; 0.98% of 360,000 active; AID 1347056;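 active = compounds whose plate-normalised and pattern-corrected inhibition of the luciferase reporter signal at the single screening dose is 50% or more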
Numbers without * were called inactive; . = not tested or not shown. Rows were chosen to be rich in hits. Some 4% of all compounds tested hit in one or more screens of this group.

SMILES	KKLEB tox	TWEAK Fn14 block	Peg3 promoter	HIF-2a block	CF NFkB inh	TROY signal inh
CC(=O)[C@@]1(O)Cc2c(O)c3c(c(O)c2[C@H](O[C@H]2C[C@H](N)[C@H](O)[C@H](C)O2)C1)C(=O)c1ccccc1C3=O	-53*	95*	99*	38	-28	66*
CN(C)CCN(C(=O)c1ccc(S(=O)(=O)N2CCCC2)cc1)c1nc2ccc(Br)cc2s1	-1	-13	-99	-98	8	4
Cc1cc2nc(-c3ccc(SCC(=O)Nc4ccc5c(c4)OCCO5)nc3)[nH]c2cc1C	-54*	8	-138	-254	-37	-22
O=C(NN=Cc1ccc(Cl)cc1Cl)c1ccccc1	1	-11	-350	-230	-8	-52
CCCC(NS(=O)(=O)c1ccc(-c2ccc(=O)[nH]n2)s1)c1cccs1 (centres undefined)	1	58*	-19	-61	-31	35
O=C1CC(c2ccccc2)CC(O)=C1C=NCc1ccc(Cl)c(Cl)c1 (centres undefined)	2	76*	15	6	-5	.
CSc1ncc(Cl)c(C(=O)Nc2ccccc2[N+](=O)[O-])n1	7	-6	-9	11	-15	-2
CCN(CCNCC(O)COCc1ccc(Cl)cc1)c1cccc(C)c1 (centres undefined)	2	-2	103*	6	-13	-13
CCOC(=O)Cc1nnc(NC(=O)c2ncn[nH]2)s1	-12	10	14	0	2	4
c1ccc2c(c1)CCN(c1ncnc3c1[nH]c1ccccc13)C2	0	85*	30	0	-20	48
CC(C)(C)c1ccccc1NC(=O)Nc1nc(C(N)c2ccccc2)cs1 (centres undefined)	-3	-3	17	5	-13	-11
CCC(=O)Nc1cccc(C2=NOC3(C2)C[C@H](C(N)=O)N(C(=O)c2ccc(Cl)cc2)C3)c1 (some centres undefined)	10	-9	-25	9	-11	7
O=C(Cn1nnc(-c2ccccc2NC(=O)c2ccccc2)n1)Nc1ccc2c(c1)OCCO2	-54*	2	-1	-1	20	-16
COc1ccc(-c2nnn(CC(=O)N(CCN3CCOCC3)C(C(=O)NC3CCCC3)c3ccco3)n2)cc1 (centres undefined)	10	-5	5	7	-19	5
CSc1nc(N2CCOCC2)c2c(c1C#N)CCCCC2	-7	93*	9	29	24	-2
O=C(Nc1ccc(N2CCOCC2)cc1)c1ccc([N+](=O)[O-])o1	-7	24	102*	31	6	-33
COC(=O)c1ccc(CNC(=O)c2ccc3c(c2)OCCO3)cc1	8	79*	-91	-106	15	-35
CCOc1ccc(OCC(=O)Nc2nccs2)cc1	-9	85*	59*	38	-2	65*
COc1ccc2nc(NC(=O)CCNC(=O)c3ccco3)sc2c1	13	-16	-208	-223	-4	-71
Cc1cc(C(=O)CSc2nc3ccccc3[nH]2)c(C)n1Cc1ccco1	8	92*	-145	-132	-1	81*
CCCCNC(=O)CCC(=O)Nc1ccc2nc(N3CCN(C)CC3)cc(C)c2c1	-9	-3	3	7	10	-11
Oc1c(C=Nc2cccnc2)sc2ccccc12	4	-10	-45	-76	11	-1
COCCCN=C1NN=C(c2cc(C)n(-c3ccccc3F)c2C)CS1	-24	59*	-2	21	2	6
Cc1cc(C)c(S(=O)(=O)/N=C2/C=C(Sc3ncn[nH]3)C(=O)c3ccccc32)cc1C	-59*	94*	106*	68*	77*	59*
O=C(Cc1sc(Nc2ccccc2)nc1-c1ccccc1)NCc1ccccn1	8	17	-237	-270	-14	-48
SMILES	KKLEB tox	TWEAK Fn14 block	Peg3 promoter	HIF-2a block	CF NFkB inh	TROY signal inh
COc1cc(/C=N/NC(=Nc2ccc(C)cc2)c2nc3ccccc3s2)ccc1O	-12	107*	72*	73*	-16	88*
O=C(N/N=C/c1ccc(-c2ccccc2Cl)o1)c1ccccc1	-6	-24	-162	-235	-16	-17
CC(C)n1cc(/C=C2\NC(=O)N(c3cccc(Cl)c3)C2=O)c2ccccc21	-14	19	30	4	12	12
O=S(=O)(Cc1nnnn1-c1ccc(Br)cc1)c1ccccc1	10	2	8	2	-14	-5
C=CC[C@@H](CC(=O)N(CCO)Cc1ccccc1)C(=O)N[C@@H](COC(=O)[C@@H](CC=C)Cc1ccc(F)cc1)Cc1ccccc1	5	58*	33	6	2	42
COc1ccc(/C=N/Nc2nc3ccccc3[nH]2)c(OC)c1OC	5	78*	-156	-55	-26	73*
CC(Oc1cc2oc(=O)cc(-c3ccccc3)c2cc1Cl)C(=O)NCC1CCC(C(=O)O)CC1 (centres undefined)	4	6	4	3	12	4
